# Data published in PubChem BioAssay (NCI).
# The panel holds about 83,000 compounds, 20% with a hit somewhere; the sample as a whole holds those more often.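 Negative percent growth values reflect cell death: -40 means 40% of the cells present at the start died, and -100 means all died.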 Values without a mark were called inactive. Calls of active or inactive are those of the source. The calls were made as follows: active = growth percent below 10; inactive = the rest.
# Test system: SNB-75 CNS
# Assay: NCI-60 one-dose screen, 48 h (100 = growth as untreated, 0 = no growth, -100 = all killed)
# Conditions: 10 µM unless noted
row,SMILES,growth
1,COc1cc(/C=C/C(=O)c2ccc(Nc3ncnc4ccccc34)cc2)cc(OC)c1,70.9%
2,COc1ccc(C(=O)c2cc3c(N)c(C(=O)Nc4cccc(OC)c4)sc3nc2C)cc1,-10.6% (active)
3,CCC(C)N(CCNc1cc(OC)cc2cccnc12)CCC(C)C (stereo not given),100%
4,S=c1[nH]cccc1-c1nnc2n1Nc1nc3ccccc3cc1CS2,82.8%
5,NC(=O)C1(N2CCCCC2)CCN(CCCC(=O)c2ccc(F)cc2)CC1,23.5%
6,O=S(=O)(c1cccc(NC2=Nc3cccc4cccc2c34)c1)N1CCCC1,73.3%
7,OC1(c2ccc(Cl)c(C(F)(F)F)c2)CCN(CCCC(c2ccc(F)cc2)c2ccc(F)cc2)CC1,-66.3% (active)
8,O=c1[nH]nc(-c2ccc(Br)cc2)cc1Cc1ccc(O)cc1,91.9%
9,N/C(=N\N=C\c1cc2ccccc2s1)N/N=C/c1cc2ccccc2s1,95.5%
10,COc1ccc(C(=O)c2cc3c(N)c(C(=O)Nc4ccc(Br)cc4)sc3nc2C)cc1,-0.922% (active)
11,CC1=NNC(=O)C1CCC(=O)N/N=C(\C)c1ccc2ccccc2c1 (stereo not given),121%
12,O=C(O)c1cn(C2CC2)c2cc(N3CCN(C(=O)C[n+]4cccc5ccccc54)CC3)c(F)cc2c1=O,75.1%
13,COc1ccc(Cn2nc(-c3ccccc3)c3c2CCc2cnoc2-3)cc1,65.5%
14,O=C(O)CNC(=O)CN1C(=O)c2ccccc2C1=O,90.4%
15,O=C1CCCCCCCCC(O)C(O)CCCC(c2cccs2)O1 (stereo not given),102%
